Pol beta inh = inhibitors of human DNA polymerase beta; Pol beta primer extension/strand displacement, fluorescence kinetic; 1.3% of 340,000 active; Potency, µM (top dose mostly 114 µM), without a hit: top-dose activity change, negative = inhibition, actives largely listed as inhibitors; P06746; also: % is scaled to controls: 0 for no effect and ±100 for the full control effect
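Pol beta (10 nM) and compounds were preincubated 15 min at room temperature, then 50 nM substrate (final) started primer extension/strand displacement. Reads were taken at 0 and 10 min; concentration-response data were fitted to a four-parameter Hill equation.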
Pol kappa inh-1 = DNA polymerase kappa (human) inhibition; purified Pol kappa, fluorescent DNA synthesis assay, 10 min; Potency, µM (series often up to 107 µM), without a hit: at the highest dose activity, negative = inhibition, most hits filed as inhibitors; 0.53% of 400,000 active; also: % is scaled to controls: 0 for no effect and ±100 for the full control effect
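Kinetic fluorescence readout at 0 and 10 min followed reaction start with substrate at 50 nM final. Beforehand, enzyme (10 nM Pol kappa) stood 15 min with compound at room temperature; buffer-only wells were negative controls.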
WRN inhibitor = WRN helicase (human) inhibition. Q14191. 0.46% of 360,000 active. WRN helicase unwinding, fluorescent forked duplex, kinetic. Potency, µM (highest dose often 114 µM), for inactives: top-dose activity change, negative = inhibition, actives largely listed as inhibitors; also: % is scaled to controls: 0 for no effect and ±100 for the full control effect; nearly all actives have a fitted effect of over 55% in size
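Primary qHTS, 1536-well format. 20 nM WRN + compound, 15 min RT; start with 100 nM forked fluorophore/quencher duplex, 2 mM ATP (final); kinetic read ex 525/em 598 nm.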
POLI inh = inhibitors of human DNA polymerase iota; Q9UNA4; Pol iota fluorescent replication assay, 10 min; Potency, µM (top dose mostly 115 µM), for inactives: top-dose activity, negative = inhibition, hits mostly inhibitors; 1% of 390,000 active; AID 588590
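Fluorescent replication assay read twice, at 0 min and 10 min after adding 50 nM (final) substrate. Enzyme (10 nM) and compounds were first incubated 15 min at room temperature; enzyme-free buffer wells were negative controls.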
Pol eta inh-1 = DNA polymerase eta (human) inhibition | Q9Y253 | AID 588591 | 1.2% of 390,000 active | Potency, µM (doses to about 114 µM), for the others: at the top dose activity change, negative = inhibition, most hits filed as inhibitors | recombinant Pol eta, fluorescent DNA replication assay; also: % is scaled to controls: 0 for no effect and ±100 for the full control effect
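Fluorescent replication assay: 50 nM final substrate added after a 15 min room-temperature compound preincubation with 10 nM enzyme. Signal taken at 0 min and again at 10 min.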
Pol kappa inh-2 = confirmation of human DNA polymerase kappa inhibitors | shares compounds with Pol eta inh-1 | purified Pol-kappa, fluorescent strand-displacement substrate | Potency, µM, actives largely listed as inhibitors | 76% of 920 active | AID 720501
Pol eta inh-2 = Pol eta (human) inhibition, cherry-pick confirmation | shares compounds with Pol eta inh-1 | 64% of 2,600 active | AID 720502 | Potency, µM, actives largely listed as inhibitors | Pol eta primer extension, TAMRA/BHQ fluorescence, 10 min
Active calls of the source: *; ? = inconclusive; . = no result given; ! = not confirmed by another sample; [ ] = dose if it differs, or a comment. Sampled rows, rich in hits. Any-hit rate of the full collection: about 2.3%. Calls follow the shape of the dose curve; as a rule, active = well fitted curve in the direction sought with a large enough effect; inconclusive = small, poorly fitted or top-dose-only effect, or another doubt; inactive = no such curve, though single readings can be large; an effect the other way counts as inactive or inconclusive. Potency is read from the fitted curve at half-maximal effect.

SMILES	Pol beta inh	Pol kappa inh-1	WRN inhibitor	POLI inh	Pol eta inh-1	Pol eta inh-2	others
Cc1nnc(SCC2=C(C(=O)O)N3C(=O)C(NC(=O)c4cccc(F)c4F)C3SC2)s1 (centres undefined)	1.9%	?	-7.2%[11.6 µM]	15.8µM*	31.6µM*	26.9*
O=C(CN1C(=O)/C(=C/c2ccco2)SC1=S)NC1CCS(=O)(=O)C1 (centres undefined)	?	?	-6.8%[11.6 µM]	?	12.6µM*	60.1*
COc1ccc(NC(=O)Nc2nnc(SCC(=O)Nc3cccc(C)c3C)s2)cc1	1.7%	-1.7%[60.1 µM]	.	9.2%	-13.4%	.
CCC(c1nnnn1C1CCCC1)N1CCN(c2ccccc2F)CC1 (centres undefined)	-26.8%	3.3%	2.0%	5.8%	-9.2%	.
Cc1nc(C)c(-c2ccc(SCC(=O)Nc3cccc(F)c3)nn2)s1	-9.2%	-6.3%	6.2%	-10.6%	-9.3%	.
CC(=O)OCCBr	.	14.3%[60.1 µM]	.	.	.	.
C[N+]1(Cc2ccccc2)CCC(C(=O)OCC2CCCC2)CC1 (centres undefined)	.	7.1%[19.4 µM]	.	.	.	.
COc1cccc(/C=N/NC(=O)c2cc(-c3ccccn3)nc3ccccc23)c1O	.	0.1%	-19.5%	38.4%	-8.7%	.
Cc1nnc(SCC2=C(C(=O)O)N3C(=O)C(NC(=O)Cn4ncc(Cl)c4C)C3SC2)s1 (centres undefined)	31.6µM*	?	-12.2%[11.6 µM]	?	17.8µM*	26.9*
Cc1cc(C)cc(OCC(=O)NCC(c2ccc(Cl)cc2)N2CCCCC2)c1 (centres undefined)	?	-11.0%	.	20.9%	-27.7%	.
O=C(Nc1nnc(S(=O)(=O)N2CCCc3ccccc32)s1)c1ccccc1	?	-9.1%	.	23.1%	?	.
CCc1ccc(CNCCNC(=O)c2ccco2)cc1	.	0.6%	-4.6%	?	-16.9%	.
CCS(=O)(=O)N1N=C(c2ccc(C)cc2)CC1c1cc2ccc(OC)cc2nc1Cl (centres undefined)	2.0%	-9.5%	.	1.8%	?	.
CN(C)S(=O)(=O)c1cccc(NC(=O)COC(=O)/C=C/c2ccco2)c1	31.6µM*	-37.7%	-22.4%[57.1 µM]	-53.9%	?	?
Cc1noc(C)c1-c1nccc(N(C)Cc2ccco2)n1	.	-4.1%[60.1 µM]	.	.	.	.
COc1cc(Cl)cc(C2NC(=O)NC(C)=C2C(C)=O)c1OCC(=O)O (centres undefined)	15.8µM*	?	-20.5%[57.1 µM]	?	25.1µM*	?
COc1cccc(/C=C(\C#N)c2nc3ccc(C)cc3[nH]2)c1	?	-5.5%	.	-6.1%	89.1µM*	.	Pol kappa inh-2=?
Cc1cc(C(=O)N/N=C/c2cc(Br)c(Br)o2)n[nH]1	44.7µM*	79.4µM*	?	14.1µM*	17.8µM*	60.1*	Pol kappa inh-2=47.4*
O=C(O)/C=C\c1cc2c(cc1[N+](=O)[O-])OCO2	6.7%	6.8%	-7.1%	31.1%	-18.3%	.
O=C1N=C(N2C=CC(=C3C=CNC=C3)C=C2)/C(=C/N=NC(=O)c2ccccc2O)S1	14.1µM*	?	-31.2%	31.6µM*	17.8µM*	75.7*
CCOc1ccc(-c2cc(-c3nc(-c4cc(OC)c(OC)c(OC)c4)no3)[nH]n2)cc1Cl	-2.0%	4.5%	.	2.4%	2.7%	.
COc1cccc(Nc2cc(C)nc3nc(-c4ccc(Cl)cc4)nn23)c1	?	-14.0%	.	?	79.4µM*	.	Pol kappa inh-2=10.6*
O=C1NC(=S)N/C1=C/c1cc2c(cc1[N+](=O)[O-])OCO2	-0.6%	?	12.6%	-10.1%	?	84.9*
Cc1[nH]n(-c2ccccc2)c(=O)c1CCO	12.5%	-13.7%	-2.4%	1.3%	2.1%	.
O=C1CSC(=S)N1Cc1cccnc1	-23.7%	-19.2%	-8.5%[57.1 µM]	?	?	?
Cc1nn(-c2ccccc2)c(C)c1C(=O)NCc1cccs1	47.1%	3.5%	1.5%	27.8%	-13.1%	.

Compound activity as filed in PubChem.
